Bioassay records from PubChem.
This is a sample that favours compounds with a hit; in the whole collection about 15% have one here.
HCV inhibitor = blocks hepatitis C virus; Huh7.5.1 HCVcc-Cre infection, luciferase reporter, 44 h; Potency, µM (top dose mostly 41.8 µM), usual class: inhibitors; hit rate 3.4% among 340,000
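A cell-based infection assay in which seeded cells (1,000 per well) receive test compound after 4 h, are inoculated with HCVcc-Cre at approximately 0.5 moi, and are incubated 44 h before luminescence detection.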
HCMV inh = blocks human cytomegalovirus replication | HFF cells, HCMV-luciferase reporter, 72 h; active compounds read low | activity change, negative = inhibition, % at 57.5 µM | hit rate 4.5% among 410,000 | AID 1259415; in the data active = activity change below about -60%; inconclusive = no clear call, values can overlap the other calls; inactive = above about -39%
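Human foreskin fibroblasts infected with luciferase-reporter HCMV at MOI 1 PFU/cell, compounds at two doses. Luciferase measured 72 h post infection; normalized to buffer-only basal and Salinomycin (10uM) controls.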
Sm TGR inh = inhibitors of Schistosoma mansoni thioredoxin glutathione reductase; Q962Y6; Potency, µM (highest dose often 114 µM), hits mostly inhibitors; hit rate 3% among 360,000; AID 485364; purified TGR, DTNB reduction, TNB absorbance 405 nm; also: nearly all actives have a fitted effect of over 60% in size
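Kinetic colorimetric format: TGR-catalysed, NADPH-driven DTNB reduction monitored via TNB absorbance. Enzyme dispensed at 20 nM; compound exposure 15 min at room temperature before reaction start.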
Pf growth 96h = P. falciparum growth inhibition at 96 hour, primary screen for plastid delayed-death inhibitors | P. falciparum luciferase reporter growth, 96 h | Potency, µM (doses to about 28.7 µM), actives largely listed as inhibitors | hit rate 6.9% among 320,000 | AID 504834
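Infected RBCs, 2% Hct / 0.05% parasitemia final; luciferase-reporter P. falciparum; cpd 96 h, 37 C, 5% CO2; luciferase detection reagent; luminescence.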
Pf growth 48h = inhibits P. falciparum growth in the first generation, 48 h. P. falciparum luciferase growth in erythrocytes, 48 h. Potency, µM (highest dose often 28.7 µM), most hits filed as inhibitors. hit rate 5.9% among 310,000
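Luciferase-expressing P. falciparum in infected erythrocytes (2% hematocrit, 0.1% parasitemia final) in RPMI 1640/0.5% Albumax were exposed to compound for 48 hours at 37 C, 5% CO2; growth read as luminescence.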
SARS PLP yeast = inhibitors of SARS-CoV papain-like protease in yeast | hit rate 0.19% among 330,000 | AID 485353 | S. cerevisiae expressing SARS-CoV PLpro, growth rescue | Potency, µM (doses to about 32.9 µM), hits mostly activators; calls by dose curve; also: nearly all actives have a fitted effect of over 55% in size
Each line names hits and unclear results; the compound was inactive in the other large screens. Unless noted, calls follow the shape of the dose curve; as a rule, active = well fitted curve in the direction sought with a large enough effect; inconclusive = small, poorly fitted or top-dose-only effect, or another doubt; inactive = no such curve, though single readings can be large; an effect the other way counts as inactive or inconclusive.

CN1C(=O)C(C)(C(Nc2ccccc2)c2ccccc2)c2ccccc21 (stereo unspecified)	none (no result: HCV inhibitor, Sm TGR inh, Pf growth 96h, Pf growth 48h, SARS PLP yeast)
CN(Cc1ccccc1)C(=O)NC1CCCCC1	Pf growth 96h inconclusive
Cc1cc(C)cc(NC(=O)c2oc3ccc4c(c3c2C)C(=O)CC(C)(C)O4)c1	HCMV inh -105 (no result: HCV inhibitor, Pf growth 96h, Pf growth 48h, SARS PLP yeast)
CCOC(=O)C1CCN(c2nc(-c3ccc(C)cc3)nc3ccccc23)CC1	HCV inhibitor inconclusive, Pf growth 96h inconclusive, Pf growth 48h inconclusive
O=[N+]([O-])c1cnc(Sc2ccncn2)s1	HCV inhibitor 7.1µM, HCMV inh -99, Sm TGR inh 0.32µM
COc1ccccc1OCC(=O)NNC(=O)CCCC(=O)NNC(=O)COc1ccccc1OC	Pf growth 48h inconclusive
CN(C)c1oc(/C=C/c2cccs2)nc1S(=O)(=O)c1ccccc1	HCV inhibitor inconclusive, HCMV inh inconclusive, Sm TGR inh 35.5µM, Pf growth 96h inconclusive, Pf growth 48h inconclusive
Cc1ccc2n(n1)c(=O)c(Cc1ccccc1)c([O-])[n+]2-c1ccccc1	none
CCOC(=O)C1=C(C)Nc2nc(SCC(=O)OC)nn2C1c1cc(F)cc(F)c1 (stereo unspecified)	Pf growth 96h inconclusive, Pf growth 48h inconclusive
Cc1ccc(NC(=O)C2CCN(S(=O)(=O)c3cccc4nsnc34)CC2)cc1	none (no result: HCV inhibitor, Pf growth 96h, Pf growth 48h, SARS PLP yeast)
Cc1ccc2c(c1)N(CCC(=O)NC(C)C)C(=O)CO2	HCMV inh -75.8 (no result: Pf growth 96h)
CC(C)c1ccc(NC2=NCC(=O)N2Cc2cccs2)cc1	HCV inhibitor inconclusive, HCMV inh -60 (no result: Sm TGR inh)
CCCCS(=O)(=O)N1CCC(C(=O)Oc2ccccc2OC)CC1	none
Cc1ccc(NC(=S)NNc2ncc(C(F)(F)F)cc2Cl)cc1	HCV inhibitor inconclusive, Pf growth 96h 10µM, Pf growth 48h inconclusive
O=C1N(Cc2cccc(Cl)c2)C[C@@H]2C[C@@H](c3cccn3-c3cccnc3)N3CCC[C@@]123	HCV inhibitor 10µM, HCMV inh -86, Pf growth 48h 9.3µM
CCC(CC)NC(=O)c1cccc([N+](=O)[O-])c1C	Pf growth 96h 1.3µM
COc1ccc(N(CC(=O)Nc2ccccc2C(=O)O)S(=O)(=O)c2ccc(C)c([N+](=O)[O-])c2)cc1	none (no result: Sm TGR inh)
COc1ccc(S(=O)(=O)N2CCOCC2)cc1NC(=O)CN1CCN(C)CC1	none (no result: SARS PLP yeast)
O=C(NC1CCCC1)C1c2ccccc2OCC(=O)N1C1CC1 (stereo unspecified)	none (no result: HCV inhibitor, Sm TGR inh, Pf growth 96h, Pf growth 48h, SARS PLP yeast)
CCC1CCCCN1CCCNC(=O)c1cn(CC)c2ccc(S(=O)(=O)N3CCc4ccccc4C3)cc2c1=O (stereo unspecified)	HCV inhibitor 13µM
Cc1c(C)c2ccc(OCC(=O)N[C@@H](Cc3ccccc3)C(=O)O)cc2oc1=O	HCMV inh -76.8
O=C(CC1C(=O)NCCN1Cc1ccccc1)NCCCOc1cccnc1 (stereo unspecified)	Sm TGR inh inconclusive
O=C(Cc1cc2ccccc2o1)NCc1ccc(F)cc1	none (no result: HCMV inh)
Cc1oc2c(CN3CCOCC3)c(O)ccc2c(=O)c1-c1ccc(Br)cc1	Pf growth 96h 13µM, Pf growth 48h 4.1µM
Cc1c(Cl)cn2c(=O)cc(CN3CCN(c4ccc(F)cc4)CC3)nc2c1Cl	Sm TGR inh 50µM (no result: HCV inhibitor, HCMV inh)
CC(=O)NCCNC(=O)c1nnc2n1CCN(C(=O)COc1ccccc1)C2	none (no result: HCV inhibitor, Sm TGR inh, Pf growth 96h, Pf growth 48h, SARS PLP yeast)
COc1ccc(OC)c(-c2nc3cc4ccccc4cc3nc2-c2ccccc2)c1	HCV inhibitor inconclusive, Pf growth 96h inconclusive, Pf growth 48h inconclusive
COc1ccc(CN2CC(C(=O)N3CC(C)CC(C)C3)CC2=O)cc1 (stereo unspecified)	Pf growth 96h 3.7µM
COc1ccc(-c2noc(N3CCC(C(=O)N4CCN(c5ccccn5)CC4)CC3)n2)cc1	HCV inhibitor 4.5µM, HCMV inh -83, Pf growth 96h inconclusive, Pf growth 48h inconclusive
CCOc1ccc2c(c1)nc(SCC(=O)c1ccc(Br)s1)n2C	HCV inhibitor inconclusive, Sm TGR inh 35.5µM, Pf growth 96h inconclusive, Pf growth 48h inconclusive
O=C(N/N=C/c1ccco1)c1cccc(NC(=O)c2cccc(Cl)c2)c1	none
CCOc1ccc(NC(=O)COC(=O)C2C3CC4OC(=O)C2C4C3)cc1 (stereo unspecified)	Pf growth 48h inconclusive
CC(=O)Nc1ccc(CN2CCN(CC=C(C)C)C(CCO)C2)cc1 (stereo unspecified)	Pf growth 96h inconclusive
CCOC(=O)C1CCCN(C(=O)CN2C(=O)/C(=C/c3ccc(OC)cc3)Oc3ccccc32)C1 (stereo unspecified)	HCV inhibitor inconclusive, Pf growth 48h inconclusive
CCCCc1nnc(SCCSc2nnc(CCCC)n2N)n1N	Pf growth 96h 13µM
